Screens as filed in PubChem.
In the library only some 4% were active in any assay of this set; here they are far more common.
CCHF vOTU inh = CCHFV vOTU protease inhibitors, primary screen, biochemical, Pep-AMC substrate, fluorescence; Crimean-Congo hemorrhagic fever virus L polyprotein viral ovarian tumor (vOTU) protease …; inhibition, % at 11.5 µM; 0.55% of 370,000 active; also: 0% = vehicle wells with enzyme and 100% = no enzyme wells
Mtb bLac sens = beta-lactam sensitization of Mtb H37Rv, H37Rv. M. tuberculosis H37Rv growth with meropenem, percent inhibition. inhibition, % at 25 µM. 0.27% of 330,000 active; call rule not given here;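 also: growth measured after seven days incubation then overnight dye step; 0% = bacteria only wells and 100% = bacteria with antibiotic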
FBA Mtb inh = Mtb FBA enzyme inhibitors, primary screen, biochemical, fluorescence, strain H37Rv; AID 588726, 2011; purified M. tuberculosis FBA, fluorescence read-out; 2.3% of 360,000 active; inhibition, % at 1 µM; in the data active = inhibition above about 27%;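 also: 0% = vehicle and 100% = reference inhibitor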
Target sequence (P9WQA3 whole entry, looked up): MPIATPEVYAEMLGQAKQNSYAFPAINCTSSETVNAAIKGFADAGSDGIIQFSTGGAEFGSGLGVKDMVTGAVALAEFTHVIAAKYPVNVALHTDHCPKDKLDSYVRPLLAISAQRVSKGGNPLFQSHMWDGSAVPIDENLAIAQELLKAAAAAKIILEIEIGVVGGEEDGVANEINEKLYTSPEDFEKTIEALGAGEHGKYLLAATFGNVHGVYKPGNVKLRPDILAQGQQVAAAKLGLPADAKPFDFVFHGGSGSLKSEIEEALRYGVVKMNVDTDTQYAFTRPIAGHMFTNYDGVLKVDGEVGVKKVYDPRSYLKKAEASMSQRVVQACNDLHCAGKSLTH
MazEF act = activators of E. coli MazEF toxin-antitoxin RNase, primary screen, biochemical, fluorescence, uHTS; activation, % at 20 µM; FAM/BHQ RNA-DNA oligo cleavage fluorescence, 5 h; 0.32% of 350,000 active; in the data active = activation above about 50%
GDH-TPI counter-1 = GDH-TPI coupling enzyme inhibitors, primary screen, artefact control for M. tuberculosis FBA inhibitor project, biochemical, absorbance, full deck; GDH-TPI coupled enzyme counterscreen, NADH absorbance; inhibition, % at 4.8 µM; 1.2% of 360,000 active;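 also: 0% = DMSO wells and 100% = wells lacking the enzyme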
Mtb FBA confirm = M. tuberculosis aldolase blockers, biochemical, fluorescence, strain H37Rv, confirmation | shares compounds with FBA Mtb inh | purified M. tuberculosis FBA, fluorescence read-out | inhibition, % at 1 µM | 78% of 5,600 active; in the data active = inhibition above about 27%;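 also: 0% = vehicle wells and 100% = reference inhibitor wells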
GDH-TPI counter-2 = GDH-TPI coupling enzyme inhibitors, artefact control for M. tuberculosis FBA inhibitor project, biochemical, fluorescence, high throughput; GDH-TPI coupled enzyme counterscreen; shares compounds with FBA Mtb inh; AID 652141, 2013; inhibition, % at 1 µM; 81% of 5,600 active; in the data active = inhibition above about 10%
Active calls of the source: *. Rule as the data show it, unless noted: active = inhibition above about 30%; inactive = the rest.

CCc1c(C)c2ccc(OC(C)C(=O)NC(Cc3c[nH]c4ccc(O)cc34)C(=O)O)c(C)c2oc1=O (stereo not given) was read as CCHF vOTU inh -9, Mtb bLac sens -11, FBA Mtb inh 43*, MazEF act 3, GDH-TPI counter-1 27 and GDH-TPI counter-2 active.
Screening C/C=C(/C)C(=O)O[C@@H]1Cc2c(ccc3ccc(=O)oc23)OC1(C)C returned CCHF vOTU inh -19, Mtb bLac sens -1, FBA Mtb inh 45*, MazEF act 2, GDH-TPI counter-1 15, Mtb FBA confirm 68* and GDH-TPI counter-2 42*.
NS(=O)(=O)c1cccc(NC(=O)CSc2nc3nc(-c4cccs4)cc(C(F)(F)F)c3c(=O)[nH]2)c1 was read as CCHF vOTU inh -33, Mtb bLac sens -12, FBA Mtb inh 33*, MazEF act -6, GDH-TPI counter-1 22, Mtb FBA confirm 173* and GDH-TPI counter-2 119*.
COC(=O)C1=C(C)NC(=O)NC1c1ccccc1Cl (stereo not given) was read as CCHF vOTU inh 2, Mtb bLac sens 5, FBA Mtb inh 0, MazEF act -6 and GDH-TPI counter-1 1.
C[C@@H]1CCCN1c1cccc2c1S(=O)(=O)N1CC[C@@H](C1)O2 was read as CCHF vOTU inh -1.
`COc1ccc(CCn2c(=N)c(C(=O)NC3CCCCC3)cc3c(=O)n4ccccc4nc32)cc1` gave CCHF vOTU inh 14, Mtb bLac sens 20, FBA Mtb inh 3, MazEF act -25 and GDH-TPI counter-1 8.
O=C(CSc1nc2c([nH]c3ccccc32)c(=O)n1-c1ccccc1F)NCC1CCCO1 (stereo not given) was read as CCHF vOTU inh -23, Mtb bLac sens inconclusive, FBA Mtb inh 36*, MazEF act 0, GDH-TPI counter-1 1, Mtb FBA confirm 89* and GDH-TPI counter-2 53*.
`O=C(c1ccc(Cl)c(Cl)c1)N1CCC(Oc2cccnc2)CC1` gave CCHF vOTU inh -3.
Screening O=C(CN1CCOCC1)Nc1c2c(nc3ccccc13)N(Cc1ccccc1)CC2 returned CCHF vOTU inh -40, Mtb bLac sens -11, FBA Mtb inh 44*, MazEF act 0, GDH-TPI counter-1 8, Mtb FBA confirm 60* and GDH-TPI counter-2 51*.
For COc1ccc(CNC(=O)CCCC2=NS(=O)(=O)c3ccccc3N2)cc1 the results were CCHF vOTU inh -13, Mtb bLac sens 10, FBA Mtb inh 102*, MazEF act -1, GDH-TPI counter-1 4, Mtb FBA confirm 132* and GDH-TPI counter-2 139*.
Screening COc1ccc(CCNC(=O)c2cc3c(=O)n4ccccc4nc3n(CCCN3CCOCC3)c2=N)cc1 returned CCHF vOTU inh 10, Mtb bLac sens 9, FBA Mtb inh 14, MazEF act 23 and GDH-TPI counter-1 13.
`CN(C)[C@H]1CCN(c2ccc3c(c2)OCCCN(C2CC2)S3(=O)=O)C1` gave CCHF vOTU inh -4.
N#C/C(=C\c1c(Oc2ccccc2F)nc2ccccn2c1=O)C(=O)NC1CCS(=O)(=O)C1 (stereo not given) was read as CCHF vOTU inh -31, Mtb bLac sens -2, FBA Mtb inh 28*, MazEF act -16, GDH-TPI counter-1 4, Mtb FBA confirm 106* and GDH-TPI counter-2 84*.
O=C(NCc1ccccc1)[C@@H]1CCCN1C(=O)[C@H]1CCCN1C(=O)c1cc(F)cc(F)c1 was read as CCHF vOTU inh -7.
CCOc1ccccc1-c1cc(C(=O)N/N=C/c2ccc3c(c2)OCO3)c2ccccc2n1 was read as CCHF vOTU inh 13, FBA Mtb inh 66*, MazEF act -9, GDH-TPI counter-1 16, Mtb FBA confirm active and GDH-TPI counter-2 active.
For COc1ccc(-c2ccc(C(=O)O)c(=O)[nH]2)cc1 the results were CCHF vOTU inh -76, Mtb bLac sens -1, FBA Mtb inh 71*, MazEF act -10, GDH-TPI counter-1 13, Mtb FBA confirm 106* and GDH-TPI counter-2 81*.
